Source: PubChem BioAssay (several laboratories)
Most compounds without a hit are left out; they make up all but 1.5% or so of the library.
MCL1 BIM primary: inhibitors of human MCL1 binding to BIM-BH3 peptide. Q07820. GST-MCL1 / FITC-Bim-BH3 fluorescence polarization. inhibition, % at 10.9 µM. 320,000 tested, 0.68% active;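 active = inhibition above the mean inhibition of all tested compounds plus 3 SD, set per campaign, cut at about 40% in these data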;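 also: higher means more loss of mP so more displacement of Bim peptide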
GLD-1 RNA inh: GLD-1-TGE RNA interaction inhibition (C. elegans) | Q17339 | purified GLD-1 + fluorescein TGE RNA, fluorescence polarization | inhibition, % at 5.96 µM | 320,000 tested, 0.44% active | AID 2280;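 active = percent inhibition above a per-plate cutoff, the plate mean of test compounds plus 3 SD, cut at about 30% in these data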
E coli Lon inh: inhibitors of E. coli Lon protease; 360,000 tested, 0.42% active; purified E. coli Lon protease, fluorescence polarization; P0A9M0; inhibition, % at 7.94 µM; in the data active = inhibition above about 13%, passing the limit was not always enough
MEX-5 binding: C. elegans MEX-5 TCR-2 RNA binding activity | Q9XUB2 | MEX-5/FITC-TCR2 RNA binding, fluorescence polarization; hits give low values | activity score (negative = inhibition of binding), % at 10 µM | 300,000 tested, 0.38% active | AID 1832;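 active = inhibition past about -25% in most replicates, and total fluorescence under double the plate's negative control median, limit read from the data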
Target sequence (Q9XUB2 whole entry, looked up): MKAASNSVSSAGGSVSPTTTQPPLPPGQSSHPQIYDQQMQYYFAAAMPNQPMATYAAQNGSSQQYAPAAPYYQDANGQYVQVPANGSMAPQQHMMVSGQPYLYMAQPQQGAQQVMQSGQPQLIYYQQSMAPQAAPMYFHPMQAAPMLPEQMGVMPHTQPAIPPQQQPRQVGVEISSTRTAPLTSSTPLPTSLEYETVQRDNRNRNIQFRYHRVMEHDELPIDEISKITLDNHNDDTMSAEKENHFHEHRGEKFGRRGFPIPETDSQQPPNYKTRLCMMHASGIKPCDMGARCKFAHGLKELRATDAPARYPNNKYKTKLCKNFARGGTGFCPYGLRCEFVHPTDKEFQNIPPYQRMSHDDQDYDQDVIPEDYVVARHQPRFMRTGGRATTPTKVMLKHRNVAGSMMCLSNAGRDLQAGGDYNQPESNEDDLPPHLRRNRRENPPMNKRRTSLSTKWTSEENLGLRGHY
EBV gp42 inh: EBV gp42 inhibition | AID 1085 | 220,000 tested, 0.42% active | inhibition, % (tested at 21.74 µM) | Fluorescence polarization binding assay, mP read-out | Q1HVG2; in the data active = inhibition above about 50%
BCLXL inh: Bcl-xL (human) inhibition; GST-Bcl-xL / FITC-Bim BH3 peptide fluorescence polarization; AID 2129; 320,000 tested, 0.7% active; Q07817; inhibition, % at 10.9 µM;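 active = inhibition above the mean of all tested compounds plus 3 SD, cutoff set per campaign, cut at about 30% in these data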;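 also: inhibitors lower millipolarization by displacing the labeled peptide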
eLon confirm: E. coli Lon inhibition confirmation | shares compounds with E coli Lon inh | purified E. coli Lon, fluorescence polarization | inhibition, % at 7.94 µM | 1,400 tested, 31% active; in the data active = inhibition above about 16%
Numbers stand for hits.

What do the screens show for `NC(=S)N/N=C/c1coc2ccc(Cl)cc2c1=O`?
MCL1 BIM primary: inactive; GLD-1 RNA inh: inactive; E coli Lon inh: 13; MEX-5 binding: inactive; EBV gp42 inh: inactive; BCLXL inh: inactive; eLon confirm: 24

What do the screens show for `COCCn1c(C)cc(C(=O)COc2ccc(N(C)S(=O)(=O)c3ccc(C)cc3)cc2)c1C`?
MCL1 BIM primary: inactive; GLD-1 RNA inh: inactive; E coli Lon inh: inactive; BCLXL inh: inactive

Results for O=Cc1cc(N=Nc2cccc(C(=O)O)c2)ccc1O ?
MCL1 BIM primary: inactive; GLD-1 RNA inh: inactive; E coli Lon inh: 15; MEX-5 binding: inactive; EBV gp42 inh: inactive; BCLXL inh: inactive; eLon confirm: 24

How did CCCCOC(=O)/C=C/c1ccc(OC(=O)OC)c(OC(=O)OC)c1 do in these assays?
MCL1 BIM primary: inactive; GLD-1 RNA inh: inactive; E coli Lon inh: 27.7; MEX-5 binding: inactive; EBV gp42 inh: inactive; BCLXL inh: inactive; eLon confirm: inactive

Results for CCOCCCn1c(=N)c(C(=O)NCc2ccc3c(c2)OCO3)cc2c(=O)n3ccccc3nc21 ?
MEX-5 binding: inactive; EBV gp42 inh: inactive

Results for COC(=O)c1cc2c(=O)n3ccccc3nc2n(Cc2cccnc2)c1=N ?
MCL1 BIM primary: inactive; GLD-1 RNA inh: inactive; MEX-5 binding: inactive; BCLXL inh: inactive

How did CCCCc1c(-c2ccccc2OC)ncn1CCc1ccccc1Cl do in these assays?
E coli Lon inh: inactive

How did Nc1nc(N)c2ncn(C3C=CC(CO)C3)c2n1 (configuration not stated) do in these assays?
E coli Lon inh: inactive

How did CCOC(=O)/C(C#N)=C(C)/C=C1\Sc2ccccc2N1CC do in these assays?
MCL1 BIM primary: inactive; GLD-1 RNA inh: inactive; E coli Lon inh: 42.2; MEX-5 binding: inconclusive; EBV gp42 inh: inactive; BCLXL inh: inactive; eLon confirm: inactive

How did Cn1c(N)c(C(=O)CSc2n[nH]c(N)n2)c(=O)n(C)c1=O do in these assays?
E coli Lon inh: inactive

Results for CN(C)CCCn1c2c(c(SCC(=O)Nc3nccs3)nc1=O)CCC2 ?
MCL1 BIM primary: inactive; GLD-1 RNA inh: inactive; E coli Lon inh: inactive; MEX-5 binding: inactive; BCLXL inh: inactive

How did NC(=O)CC1(c2ccccc2)CCCCC1 do in these assays?
E coli Lon inh: inactive

How did CC(C)CN(C(=O)Cn1c(Cl)nc2c1c(=O)n(C)c(=O)n2C)C1CCS(=O)(=O)C1 (configuration not stated) do in these assays?
MCL1 BIM primary: inactive; GLD-1 RNA inh: inactive; E coli Lon inh: 16; MEX-5 binding: inactive; BCLXL inh: inactive; eLon confirm: inactive

How did CN1C(=O)CC(Nc2cccc3cccc(N)c23)C1=O (configuration not stated) do in these assays?
MCL1 BIM primary: inactive; GLD-1 RNA inh: inactive; E coli Lon inh: 20.8; MEX-5 binding: inactive; EBV gp42 inh: inactive; BCLXL inh: inactive; eLon confirm: inactive

Results for Cc1ccc(-c2nc(CS(=O)(=O)CC(=O)NCCN3CCCC3)c(C)o2)cc1 ?
MCL1 BIM primary: inactive; GLD-1 RNA inh: inactive; E coli Lon inh: inactive; MEX-5 binding: inactive; BCLXL inh: inactive

What do the screens show for `COc1ccc(OCCCn2cc(/C=C3/C(=N)N4C=C(C)SC4=NC3=O)c3ccccc32)cc1`?
MCL1 BIM primary: inactive; GLD-1 RNA inh: inactive; E coli Lon inh: inactive; MEX-5 binding: inactive; EBV gp42 inh: inactive; BCLXL inh: inactive

What do the screens show for `CC(C)CC(NC(=O)OC(C)(C)C)C(=O)O` (configuration not stated)?
MCL1 BIM primary: inactive; GLD-1 RNA inh: inactive; E coli Lon inh: 19; MEX-5 binding: inactive; EBV gp42 inh: inactive; BCLXL inh: inactive; eLon confirm: inactive

Results for O=C(CCl)N1c2ccccc2Oc2ccc3ccccc3c21 ?
E coli Lon inh: active; eLon confirm: 24.0

What do the screens show for `Cc1[nH]c2ccccc2c1C(=O)C(=O)N1CCN(c2cccc(Cl)c2)CC1`?
MCL1 BIM primary: inactive; GLD-1 RNA inh: inactive; E coli Lon inh: inactive; MEX-5 binding: inactive; BCLXL inh: inactive

How did COc1ccc(/C=C/c2cc(C(=O)O)c3ccccc3n2)cc1 do in these assays?
MCL1 BIM primary: inactive; GLD-1 RNA inh: inactive; E coli Lon inh: active; MEX-5 binding: inactive; EBV gp42 inh: inactive; BCLXL inh: inactive; eLon confirm: inactive

How did O=[N+]([O-])c1ccc2nc(Cl)nc(-c3ccccc3)c2c1 do in these assays?
E coli Lon inh: inactive; MEX-5 binding: inactive

How did COc1cc2cc(C#N)c(SCC(=O)N3CCOCC3)nc2cc1OC do in these assays?
MCL1 BIM primary: inactive; GLD-1 RNA inh: inactive; E coli Lon inh: inactive; MEX-5 binding: inactive; EBV gp42 inh: inactive; BCLXL inh: inactive

What do the screens show for `C=CCc1c(C)nc(SCc2ccccc2)[nH]c1=O`?
MCL1 BIM primary: inactive; GLD-1 RNA inh: inactive; E coli Lon inh: inactive; MEX-5 binding: inactive; BCLXL inh: inactive

How did Clc1ccc(N=NN2CCOCC2)cc1 do in these assays?
MCL1 BIM primary: inactive; GLD-1 RNA inh: inactive; E coli Lon inh: 19; MEX-5 binding: inactive; EBV gp42 inh: inactive; BCLXL inh: inactive; eLon confirm: inactive

What do the screens show for `COc1cc2[nH]c(=S)nc(NCc3ccccn3)c2cc1OC`?
E coli Lon inh: 26.2; EBV gp42 inh: inactive; eLon confirm: 56.5

Results for COC(=O)C(Cc1ccccc1)NC(=O)C(CC(C)C)NC(=O)OC(C)(C)C (configuration not stated) ?
MCL1 BIM primary: inactive; GLD-1 RNA inh: inactive; E coli Lon inh: inactive; MEX-5 binding: inactive; EBV gp42 inh: inactive; BCLXL inh: inactive

What do the screens show for `CC(C)OP(=O)(CCP(=O)(OC(C)C)OC(C)C)OC(C)C`?
MCL1 BIM primary: inactive; GLD-1 RNA inh: inactive; E coli Lon inh: 17; MEX-5 binding: inactive; EBV gp42 inh: inactive; BCLXL inh: inactive; eLon confirm: inactive

How did O=C(Cc1c(Cl)cccc1Cl)N/N=C/c1cccnc1 do in these assays?
E coli Lon inh: inactive

Results for Cc1ccc(NC(=O)CN2C(=O)CC(C)S(=O)(=O)c3ccccc32)cc1 (configuration not stated) ?
MCL1 BIM primary: inactive; GLD-1 RNA inh: inactive; E coli Lon inh: inactive; MEX-5 binding: inactive; BCLXL inh: inactive

How did CCCCC1=CC2=CC(=O)C(C)(OC(=O)CC)C(=O)C2=CN1c1ccc(OC)cc1 (configuration not stated) do in these assays?
MCL1 BIM primary: inactive; GLD-1 RNA inh: inactive; E coli Lon inh: inactive; MEX-5 binding: inactive; EBV gp42 inh: inactive; BCLXL inh: inactive
